Results from PubChem BioAssay (NCI).
About 83,000 compounds went through this panel and 20% of them were active in at least one assay; those are over-represented in the sample as a whole.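 The endpoint reported here, percent growth, reads 100 for growth as untreated, 0 for no net growth and -100 for all cells dead.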 A number with no mark means an inactive call. Calls of active or inactive are those of the source. The calls were made as follows: active = growth percent below 10; inactive = the rest.

tested on: MCF7 breast; test: NCI-60 one-dose screen, 48 h (100 = growth as untreated, 0 = no growth, -100 = all killed); conditions: 10 µM unless noted

Compound	growth
C[C@H]1C(=O)N2c3ccccc3[C@@]3(O)C[C@@H](n4cnc5ccccc5c4=O)C(=O)N1[C@@H]23	98.9%
O=C1/C(=C\c2coc3ccccc3c2=O)c2ccccc2N1c1c(Cl)cccc1Cl	31.6%
Oc1c(Cl)cc(Cl)c(Cl)c1Cc1c(O)c(Cl)cc(Cl)c1Cl	10.3%
COc1ccc(C2=NN(C(N)=S)C(c3ccc4c(c3)OCO4)C2)cc1 (stereo not drawn)	10.5%
CC[C@H]1CN2CCc3cc(OC)c(OC)cc3C2C[C@@H]1CC1NCCc2cc(OC)c(OC)cc21 (stereo partly drawn)	-2.18% (active)
COc1cccc(C2=NN(C(C)=O)C(c3cc(OC)c(OC)c(OC)c3)C2)c1 (stereo not drawn)	3.81% (active)
CC(=O)O[C@H]1CC[C@@]2(C)C(=CC[C@@H]3[C@@H]2CC[C@]2(C)C(c4cccnc4)=CC[C@@H]32)C1	46%
Cc1cc2c(cc1C)[n+](Cc1ccc3ccccc3c1)cn2Cc1ccc2ccccc2c1	-67.7% (active)
N/C(=N\C(N)=N\c1nc2ccccc2s1)c1ccnc(Cl)c1	31.5%
CC(=O)OC1Oc2cc(C)c(C)cc2-c2oc(=O)c(-c3ccccc3)cc21 (stereo not drawn)	10.9%
O=C(N/N=C/c1cccc(O)c1O)c1ccccc1	3.07% (active)
CN[C@@H]1C(OC2[C@H](O[C@H]3[C@H](O)[C@@H](O)[C@H](N=C(N)N)[C@@H](O)[C@@H]3N=C(N)N)OC(C)[C@]2(O)CO)OC(CO)C(O)C1O (stereo partly drawn)	111%
CN(C)c1ccc(-c2nc3ncc(Br)cc3o2)cc1	97.6%
O=C(C(=O)N1CCOCC1)c1cn(CCCn2cc(C(=O)C(=O)N3CCOCC3)c3ccccc32)c2ccccc12	95.4%
C[N+]1(C)C2CC[C@@H]1CC(OC(=O)C(O)c1ccccc1)C2 (stereo partly drawn)	106%
Cn1ccnc1C(=O)/C=C/c1ccc(C(=O)Nc2nc3ccccc3[nH]2)cc1	19.5%
COc1ccc(/C=C2\CCc3ccccc3C2=O)cc1	85.7%
CCSc1nc(Nc2ccc(S(=O)(=O)Nc3ccon3)cc2)c(C#N)c(-c2cccc(Br)c2)n1	79.2%
COc1ccc(C2CC(c3ccc4c(c3)OCO4)=NN2C=O)cc1 (stereo not drawn)	98.6%
CSc1nc2nc3c(c(-c4ccc(C)cc4)c2c(=O)[nH]1)CN(C)C/C3=C\c1ccc(C)cc1	87%
O=c1oc2c(cc1-c1ccc([N+](=O)[O-])cc1)C(O)Oc1ccccc1-2 (stereo not drawn)	90.8%
COc1ccccc1-n1c(-c2ccc(O)cc2C)cn2c3c(=O)[nH]c(=O)n(C)c3nc12	91.7%
CCOc1cc(/C=C/C(=O)CC(=O)/C=C/c2ccc(OC(=O)CNCCN(CC)CC)c(OCC)c2)ccc1OC(=O)CNCCN(CC)CC	7.36% (active)

tested on: HCT-116 colon; test: as above; conditions: 10 µM unless noted

Compound	growth
CC(=O)Nc1c(Cl)cc2c(c1Cl)Cc1ccccc1-2	99.1%
Clc1ccc(C2c3ccccc3-c3nccn32)c(Cl)c1 (stereo not drawn)	49%
Cc1ccccc1NC(=O)N/C(N)=N/c1nc2ccccc2s1	10.2%
O=[N+]([O-])c1cc([N+](=O)[O-])c(N2CCCC2)cc1NN=C(c1ccc(O)cc1)c1ccc(O)cc1	8% (active)
CCCCc1ccc(C(N)=O)nc1	99.4%
O=C(c1ccc(N2CCOCC2)cc1[N+](=O)[O-])N1CCOCC1	107%
Cc1cc(C)c(C(=O)c2cccs2)c(C)c1	101%
CC(C)N(Cc1ccccc1)c1c(Cl)ssc1=O	99.9%
c1ccc(-c2oc(-c3ccccc3)c3ccccc23)cc1	108%
N#Cc1c(-c2ccccc2)cc(-c2ccccc2)n(CC(=O)O)c1=O	39.2%
Oc1c(N=Nc2nn[nH]n2)ccc2ccccc12	76.5%
CCOC(=O)C(C(=O)OCC)C1CCCCC1	104%
CNCCCn1c2c(c3ccc(F)cc3c1=O)C(=O)c1cc(OC)cnc1-2	-78% (active)
O=C1NC(=O)/C(=C/c2ccc(Cl)cc2Cl)N1	114%
Nc1c(C(=O)Nc2cccc(Cl)c2)sc2nc3c(cc12)C(O)CCC3 (stereo not drawn)	19.1%
CCN(CC)CCCCCCCNc1c2ccc(Cl)cc2nc2ccc(OC)cc12	-49.6% (active)
Cn1c(N2N=C(c3ccc(Cl)cc3)CC2c2ccccc2)nc(-c2ccccc2)c(C#N)c1=O (stereo not drawn)	51%
C[C@H]1C(=O)N2c3ccccc3[C@@]3(O)C[C@@H](n4cnc5ccccc5c4=O)C(=O)N1[C@@H]23	93.8%
O=C1/C(=C\c2coc3ccccc3c2=O)c2ccccc2N1c1c(Cl)cccc1Cl	35.6%
Oc1c(Cl)cc(Cl)c(Cl)c1Cc1c(O)c(Cl)cc(Cl)c1Cl	3.93% (active)

Compound	growth
COc1ccc(C2=NN(C(N)=S)C(c3ccc4c(c3)OCO4)C2)cc1 (stereo not drawn)	1.71% (active)
CC[C@H]1CN2CCc3cc(OC)c(OC)cc3C2C[C@@H]1CC1NCCc2cc(OC)c(OC)cc21 (stereo partly drawn)	-22.9% (active)
COc1cccc(C2=NN(C(C)=O)C(c3cc(OC)c(OC)c(OC)c3)C2)c1 (stereo not drawn)	26.9%
CC(=O)O[C@H]1CC[C@@]2(C)C(=CC[C@@H]3[C@@H]2CC[C@]2(C)C(c4cccnc4)=CC[C@@H]32)C1	54.1%
Cc1cc2c(cc1C)[n+](Cc1ccc3ccccc3c1)cn2Cc1ccc2ccccc2c1	-96.4% (active)
N/C(=N\C(N)=N\c1nc2ccccc2s1)c1ccnc(Cl)c1	31.7%
CC(=O)OC1Oc2cc(C)c(C)cc2-c2oc(=O)c(-c3ccccc3)cc21 (stereo not drawn)	14%
O=C(N/N=C/c1cccc(O)c1O)c1ccccc1	9.39% (active)
CN[C@@H]1C(OC2[C@H](O[C@H]3[C@H](O)[C@@H](O)[C@H](N=C(N)N)[C@@H](O)[C@@H]3N=C(N)N)OC(C)[C@]2(O)CO)OC(CO)C(O)C1O (stereo partly drawn)	105%
CN(C)c1ccc(-c2nc3ncc(Br)cc3o2)cc1	86.8%
O=C(C(=O)N1CCOCC1)c1cn(CCCn2cc(C(=O)C(=O)N3CCOCC3)c3ccccc32)c2ccccc12	98.4%
C[N+]1(C)C2CC[C@@H]1CC(OC(=O)C(O)c1ccccc1)C2 (stereo partly drawn)	102%
Cn1ccnc1C(=O)/C=C/c1ccc(C(=O)Nc2nc3ccccc3[nH]2)cc1	23.1%
COc1ccc(/C=C2\CCc3ccccc3C2=O)cc1	94.3%
CCSc1nc(Nc2ccc(S(=O)(=O)Nc3ccon3)cc2)c(C#N)c(-c2cccc(Br)c2)n1	85%
COc1ccc(C2CC(c3ccc4c(c3)OCO4)=NN2C=O)cc1 (stereo not drawn)	96.4%
CSc1nc2nc3c(c(-c4ccc(C)cc4)c2c(=O)[nH]1)CN(C)C/C3=C\c1ccc(C)cc1	101%
O=c1oc2c(cc1-c1ccc([N+](=O)[O-])cc1)C(O)Oc1ccccc1-2 (stereo not drawn)	94.8%
COc1ccccc1-n1c(-c2ccc(O)cc2C)cn2c3c(=O)[nH]c(=O)n(C)c3nc12	97%
CCOc1cc(/C=C/C(=O)CC(=O)/C=C/c2ccc(OC(=O)CNCCN(CC)CC)c(OCC)c2)ccc1OC(=O)CNCCN(CC)CC	-84.7% (active)
